{
  "source": "PubChem BioAssay (EPA / NIEHS)",
  "note": "Calls of active or inactive are those of the source. How the source made its calls: active means hit-call score of the fitted dose curve at least 0.9, where 1 is the maximum; inactive means score below 0.9.",
  "data": [
    {"read-out": "Transforming growth factor beta 1 (TGFb1), TGFB1 (gene 7040)", "assay": "BSK_KF3CT_TGFb1: BioMAP Diversity Plus: KF3CT Assay for Transforming growth factor beta 1 (TGFb1) Biomarker Activity (AID 2283072)", "conditions": "primary human keratinocytes with fibroblasts; actives raise or lower the signal", "procedure": "BSK_KF3CT is a cell-based, multiplexed-readout assay that uses keratinocytes and foreskin fibroblasts, a human skin primary cell co-culture, with measurements taken at 24 hours after chemical dosing in a 96-well plate.BSK_KF3CT_TGFb1 is an assay component measured in the BSK_KF3CT assay. It measures TGF-b1 antibody related to regulation of gene expression using ELISA technology.Data from the assay component BSK_KF3CT_TGFb1 was analyzed into 1 assay endpoint. This assay endpoint, BSK_KF3CT_TGFb1, was analyzed with bidirectional fitting relative to DMSO as the negative control and baseline of activity. Using a type of binding reporter, gain or loss-of-signal activity can be used to understand changes in the signaling as they relate to the gene TGFB1. Furthermore, this assay endpoint can be referred to as a primary readout, because this assay has produced multiple assay endpoints where this one serves a signaling function. To generalize the intended target to other relatable targets, this assay endpoint is annotated to the growth factor intended target family, where the subfamily is transforming growth factor beta.\nThe levels of cell surface (or secreted, indicated by the prefix \"s\") biomarker endpoints were measured by ELISA. Overt cytotoxicity to cells in confluent adherent cultures (all systems other than the BT system) was assessed by measuring total protein levels using sulforhodamine B (SRB) staining in parallel cultures at the time of biomarker measurements, indicated as SRB endpoints. For proliferation assays for adherent cell types, individual cell types are cultured at sub-confluence and relative cell numbers quantified by SRB staining at time points optimized for each system (48 h: 3C and CASM3C systems; 72 h: BT and HDF3CGF systems; 96 h: SAg system). SRB was performed by staining cells with 0.1% SRB after fixation with 10% TCA and reading wells at 560 nm.Viability and proliferation of PBMC (T cells) was quantified by Alamar Blue reduction for the SAg and BT systems. For PBMC viability (referred to as PBMC Cytotoxicity within the assay endpoint names), cells were plated (75,000/well in a 96-well plate) and then chemical samples added for 1 h before addition of activators, SEB and TSST-1 (20 ng/mL final concentration each). Cells were incubated for 90 h. Then, Alamar Blue (20 uL/well) (Invitrogen, Cat DAL1100) was added for 6 h, and the plates were read with a fluorescence microplate reader at 546/580 nm (excitation/emission). For PBMC proliferation, cells were plated and activated as above but incubated for only 16 h prior to addition of Alamar Blue. Plates were read after 6 h.", "values": [
      {"molecule": "CCCCCCCCCCCCc1cccc(S(=O)(=O)O)c1", "AC50": "25.3 µM (active)"},
      {"molecule": "CCOC(=O)CCN(SN(C)C(=O)Oc1cccc2c1OC(C)(C)C2)C(C)C", "outcome": "inactive"},
      {"molecule": "Nc1c(Oc2ccccc2)cc(O)c2c1C(=O)c1ccccc1C2=O", "outcome": "inactive"},
      {"molecule": "CCCCN(CCCC)C(=S)[S-].CCCCN(CCCC)C(=S)[S-].[Ni+2]", "outcome": "inactive"},
      {"molecule": "CC(C)(C)c1cc([N+](=O)[O-])cc(C(C)(C)C)c1O", "outcome": "inactive"},
      {"molecule": "Cc1cccc(OP(=O)(Oc2cccc(C)c2)Oc2cccc(C)c2)c1", "outcome": "inactive"},
      {"molecule": "Clc1cccc(Cl)c1Cl", "outcome": "inactive"},
      {"molecule": "CC1(C)[C@H](C(=O)O[C@H](C#N)c2cccc(Oc3ccccc3)c2)[C@@H]1/C=C(\\Cl)C(F)(F)F", "outcome": "inactive"},
      {"molecule": "CCC(C)(C#N)N=NC(C)(C#N)CC", "note": "(stereo not given)", "outcome": "inactive"},
      {"molecule": "Cc1ccccc1OP(=O)(Oc1ccccc1C)Oc1ccccc1C", "outcome": "inactive"},
      {"molecule": "O=[N+]([O-])c1ccc(Nc2ccccc2)cc1", "outcome": "inactive"},
      {"molecule": "O=c1oc2ccccc2c(O)c1C(CC(O)c1ccc(-c2ccc(Br)cc2)cc1)c1ccccc1", "note": "(stereo not given)", "AC50": "5.23 µM (active)"},
      {"molecule": "CC(C)(C)c1ccccc1O", "outcome": "inactive"},
      {"molecule": "OC(Cc1ccccc1Cl)(Cn1cncn1)C1(Cl)CC1", "note": "(stereo not given)", "outcome": "inactive"},
      {"molecule": "O=[N+]([O-])c1cccc2ccccc12", "outcome": "inactive"},
      {"molecule": "OCCN(CCO)CCO", "outcome": "inactive"},
      {"molecule": "Oc1c(Br)cc(Br)cc1Br", "outcome": "inactive"},
      {"molecule": "Cc1ccc2nc3sc(=O)sc3nc2c1", "outcome": "inactive"},
      {"molecule": "CCOP(=S)(OCC)OP(=S)(OCC)OCC", "outcome": "inactive"},
      {"molecule": "CCOP(=O)(OCC)OC(=CCl)c1ccc(Cl)cc1Cl", "AC50": "27.1 µM (active)"},
      {"molecule": "Cc1cc(Cl)ccc1N", "outcome": "inactive"},
      {"molecule": "O=S(=O)(C(Cl)(Cl)Cl)C(Cl)(Cl)Cl", "outcome": "inactive"},
      {"molecule": "CCOC(=O)CC(=O)CCl", "outcome": "inactive"},
      {"molecule": "c1ccc2sc(SNC3CCCCC3)nc2c1", "outcome": "inactive"},
      {"molecule": "O=C(N[C@H]1CN2CCC1CC2)c1ccc2c(c1)OCCO2", "outcome": "inactive"},
      {"molecule": "Oc1cccc(-c2ccccc2)c1", "outcome": "inactive"},
      {"molecule": "Cc1ccc(OP(=O)(Oc2ccc(C)cc2C)Oc2ccc(C)cc2C)c(C)c1", "outcome": "inactive"},
      {"molecule": "Oc1cc(Cl)c(Cl)cc1Cl", "outcome": "inactive"},
      {"molecule": "Cc1cc(C(C)(C)c2ccc(O)c(C)c2)ccc1O", "AC50": "10 µM (active)"},
      {"molecule": "COc1ccccc1N", "outcome": "inactive"},
      {"molecule": "O=C(O)COc1cc(Cl)c(Cl)cc1Cl", "outcome": "inactive"},
      {"molecule": "COCC(=O)N(c1c(C)cccc1C)[C@H](C)C(=O)OC", "outcome": "inactive"},
      {"molecule": "Oc1c(Cl)cc(Cl)cc1Cl", "outcome": "inactive"},
      {"molecule": "CC(C)=CC1C(C(=O)OCc2cccc(Oc3ccccc3)c2)C1(C)C", "note": "(stereo not given)", "outcome": "inactive"},
      {"molecule": "C#CCOC(=O)/C=C(C)/C=C/CC(C)CCCC(C)C", "note": "(stereo not given)", "outcome": "inactive"},
      {"molecule": "C=CC(Cl)CCl", "note": "(stereo not given)", "AC50": "0.189 µM (active)"},
      {"molecule": "CN(C)C(=S)S", "outcome": "inactive"},
      {"molecule": "Clc1cccc(Cl)c1", "outcome": "inactive"},
      {"molecule": "Nc1ccc(N)cc1", "outcome": "inactive"},
      {"molecule": "O=C(CCl)NCO", "outcome": "inactive"}
    ]}
  ]
}
